Bioassay records as filed in PubChem.
CYP2C9 inh = human CYP2C9 inhibition; AID 777; inhibition, % at 5 µM; CYP2C9 Supersomes, luciferin-H conversion, luminescence; hit rate 20% among 96,000;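 active = blocking of liver enzyme CYP2C9 beyond about 50% at 5 µM, limit read from the data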
CYP2C9 act = activators of human CYP2C9 | recombinant CYP2C9, luciferin-H conversion, luminescence; hits give high values; factor 1 = untreated enzyme, 0 = blocked | activation factor at 5 µM | hit rate 1.4% among 96,000;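 active = activation factor of 2 or more for CYP2C9 at a 5 µM dose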;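 note: 0 = sulfaphenazole-blocked wells and 1 = vehicle-only wells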
CYP2C19 activ = activators of human cytochrome P450 2C19 | AID 1025 | recombinant CYP2C19, luciferin-H EGE luminescence; hits give high values; 0 = fully inhibited enzyme, 1 = untreated enzyme | activation factor at 5 µM | 96,000 tested, under 10 active | P33261;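 active = activation factor of at least 2 at 5 µM in the primary screen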;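 note: 0 = wells with 2.5 mM tranylcypromine and 1 = vehicle-only wells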
Target sequence (P33261 whole entry, looked up): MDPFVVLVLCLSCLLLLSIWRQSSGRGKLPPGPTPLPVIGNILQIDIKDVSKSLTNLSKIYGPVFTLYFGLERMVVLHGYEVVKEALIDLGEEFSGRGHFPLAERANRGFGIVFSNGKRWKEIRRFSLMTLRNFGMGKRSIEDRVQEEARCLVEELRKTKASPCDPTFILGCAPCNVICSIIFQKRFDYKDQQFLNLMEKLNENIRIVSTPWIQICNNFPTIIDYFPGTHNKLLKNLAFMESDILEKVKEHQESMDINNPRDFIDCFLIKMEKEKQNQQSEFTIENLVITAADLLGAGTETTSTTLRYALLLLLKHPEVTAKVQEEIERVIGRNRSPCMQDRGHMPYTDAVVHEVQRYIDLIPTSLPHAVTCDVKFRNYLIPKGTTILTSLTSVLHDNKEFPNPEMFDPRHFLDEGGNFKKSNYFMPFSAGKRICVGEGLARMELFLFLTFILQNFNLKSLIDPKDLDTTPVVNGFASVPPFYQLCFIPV
CYP2C19 inh = inhibitors of human CYP2C19 | CYP2C19 Supersomes, luciferin-H EGE luminescence, 30 min | AID 778 | hit rate 21% among 96,000 | inhibition, % at 5 µM;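 active = CYP2C19 inhibition above a set limit at 5 µM in the primary screen, cut at about 50% in these data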;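 note: plate controls were negative control wells for no effect and 2.5 mM tranylcypromine positive control for full effect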
The depositor's hits bear a star. An excerpt weighted towards active compounds, which were near 31% of everything screened.

SMILES	CYP2C9 inh	CYP2C9 act	CYP2C19 activ	CYP2C19 inh
COc1ccccc1-c1nnc(SCC(=O)Nc2c(Cl)cccc2Cl)o1	73.7*	0.3	0.2	84.9*
COc1ccc(C2CC(c3cccs3)=NN2C(=O)CSC2=NN3CCCC(=O)N=C3S2)cc1 (stereo not given)	25.1	0.7	1	3.4
O=C(NCCc1csc(-c2cccnc2)n1)c1ccccc1	64.9*	0.4	0.2	82.4*
O=C1CC(N2CCC(C(=O)N3CCCCC3)CC2)C(=O)N1 (stereo not given)	-6.8	1.1	1.1	-10.3
O=C1C2C(C(=O)N1c1ccncc1)C1C=CC2C12CC2 (stereo not given)	75.0*	0.3	0.1	92.2*
CCCCNC(=O)C1CC(=O)N(c2ccc(OC)cc2)C1c1ccc(OC)cc1 (stereo not given)	16.7	0.8	0.7	28.6
Cc1nn(-c2ccccc2)c2c1C(c1c(C)[nH]c(C#N)c1C)C(C#N)=C(N)O2 (stereo not given)	87.0*	0.1	0.3	74.0*
COc1ccc(-n2nc(C(=O)NCc3ccco3)c3c4ccccc4n(C)c3c2=O)cc1Cl	-10.6	1.1	1	-0.4
O=C(CCN1C(=O)C2C3C=CC(C3)C2C1=O)Nc1ccc2c(c1)OCO2 (stereo not given)	-10.2	1.1	0.8	21.0
COc1ccc(C2N(c3cc(Cl)ccc3OC)C(=O)C3CCCN32)cc1OC (stereo not given)	-96.2	2*	0.5	48.8
COc1ccc(C(NC(N)=O)c2ccccc2)cc1 (stereo not given)	26.0	0.7	0.6	43.1
O=C(Cn1ncnn1)OCc1ccccc1Cl	-17.6	1.2	0.9	5.1
COc1ccc(S(=O)(=O)N2CCN(S(=O)(=O)c3ccc4c(c3)OCCO4)CC2)cc1	4.2	1	1	1.5
COc1ccc(S(=O)(=O)Nc2cc3c(C(C)=O)c(C)oc3c3ccccc23)cc1	84.0*	0.2	0.1	92.7*
Fc1ccc(C(c2nnnn2Cc2cccs2)N2CCN(C3CCCCC3)CC2)cc1 (stereo not given)	8.9	0.9	0.1	86.0*
Fc1ccc(C(CCCn2nnc(-c3cccnc3)n2)c2ccc(F)cc2)cc1	58.7*	0.4	0.4	58.7*
Brc1ccc2ncnc(NCc3ccccc3)c2c1	49.1	0.5	0.3	74.4*
Cc1ccc(CNC(=O)/C(C#N)=C\c2ccc(N(C)C)cc2)cc1	1.1	1	1	-3.5
COCCCNC(=O)CN(c1ccc(OC)cc1)S(=O)(=O)c1ccc(NC(C)=O)cc1	36.1	0.6	0.6	40.0
O=C1CC(c2ccc3c(c2)OCO3)C2=C(CCCC2=O)N1 (stereo not given)	51.9*	0.5	0.9	14.1
O=C(CN1C(=O)C2CC=CCC2C1=O)OCCN1C(=O)c2ccccc2C1=O (stereo not given)	10.9	0.9	0.9	12.4
COc1cccc(CNCC(=O)N2C(C)CCCC2C)c1 (stereo not given)	12.4	0.9	0.5	49.1
COC(=O)c1ccc(Cl)c(NC(=O)CN(c2ccc3c(c2)OCO3)S(C)(=O)=O)c1	86.8*	0.1	0.1	89.7*
CCCOC(=O)CSc1nc(N)c(C#N)c(CC)c1C#N	4.0	1	0.8	24.7
CC1(C)CC(=O)C(C(=S)Nc2ccccc2)=C(NCCN2CCOCC2)C1	1.0	1	0.9	11.9
SMILES	CYP2C9 inh	CYP2C9 act	CYP2C19 activ	CYP2C19 inh
C=CCn1c(-c2ccc(OC)cc2)csc1=Nc1c(C)n(C)n(-c2ccccc2)c1=O	14.0	0.9	0.8	15.3
COc1ccccc1-n1c(C)nc(=O)c(-c2ccccc2)c1C	6.7	0.9	0.2	77.6*
CCOC(=O)C1CCN(C(=O)CN(c2ccc3c(c2)OCO3)S(C)(=O)=O)CC1	-9.6	1.1	1.1	-14.6
CC(=O)N1c2c(cc(Br)cc2S(=O)(=O)NCc2cccnc2)CC1C (stereo not given)	-12.4	1.1	0.9	6.1
O=C(CN(Cc1ccccc1F)S(=O)(=O)c1ccc(Cl)cc1)NCCC1=CCCCC1	16.3	0.8	0.9	7.8
O=C(CCN1C(=O)C2C3C=CC(C4CC34)C2C1=O)Oc1cccc2cccnc12 (stereo not given)	-2.5	1	0.9	14.8
CC(CCc1ccco1)NC(=O)CSc1cc(=O)n(C)c2ccccc12 (stereo not given)	5.6	0.9	0.8	18.8
Fc1ccc(-c2nn3c(C4COc5ccccc5O4)nnc3s2)cc1 (stereo not given)	49.0	0.5	0.9	6.8
COc1cccc(N(C(=O)c2ccco2)C(C(=O)NC2CCCC2)c2ccc(N(C)C)cc2)c1 (stereo not given)	38.8	0.6	0.6	38.2
Cc1cc(C)n2nc(C(=O)Nc3cccnc3)nc2n1	-8.5	1.1	1.1	-5.4
CCN1C(=O)C2C(C1=O)N1C(c3ccccc3)C3C(=O)N(CC)C(=O)C3N1C2c1ccccc1 (stereo not given)	19.4	0.8	0.9	5.3
COc1ccc(C(C)=O)cc1CN1C(=O)NC2(CCCCCC2)C1=O	29.0	0.7	0.1	88.3*
Cc1ccc(-c2nnc(N3CCCCC3)c3ccccc23)cc1S(=O)(=O)N1CCN(C)CC1	57.5*	0.4	0.9	14.6
O=C(Nc1cccnc1)c1ccc(S(=O)(=O)N2CCCCCC2)cc1	73.0*	0.3	0.4	62.2*
Cc1ccccc1Cn1c(=O)n(CCC(=O)NCc2ccc3c(c2)OCO3)c(=O)c2ccccc21	33.9	0.7	0.7	32.2
Cc1cc(-c2cc(-c3ccc(Cl)cc3)nc(N)c2C#N)co1	69.0*	0.3	0.2	83.0*
O=C(CN(Cc1ccco1)C(=O)CNS(=O)(=O)c1ccccc1)NC1CCCCC1	11.5	0.9	0.7	30.1
COc1ccc(OCC(=O)N2CCN(C(=O)COc3ccc(Br)cc3)CC2)cc1	46.0	0.5	0.4	64.5*
Cc1nc(S(=O)(=O)c2cccc(Cl)c2)nc2c1CCC2	-173.1	2.7*	0.9	9.7
COc1cc(C(=O)n2nc(C)cc2C)cc(OC)c1OC	15.5	0.8	0.8	23.9
O=C(Nc1ccccc1-c1nnn(CC(=O)N2CCCc3ccccc32)n1)c1ccco1	89.8*	0.1	0.5	54.4*
FC(F)(F)c1cc(-c2ccco2)nc(N2CCN(Cc3ccccc3)CC2)n1	33.2	0.7	0.6	37.7
Cc1cccc(S(=O)(=O)N2CN(Cc3ccco3)c3nc4ccccc4nc32)c1	60.9*	0.4	0.2	79.0*
CCOC(=O)C(NC(=O)CC)C(O)c1cccc([N+](=O)[O-])c1 (stereo not given)	-2.8	1	0.9	5.0
CC(C)N1C(=O)C2ON(c3ccccc3)C(c3cccs3)C2C1=O (stereo not given)	34.1	0.7	0.5	48.1
SMILES	CYP2C9 inh	CYP2C9 act	CYP2C19 activ	CYP2C19 inh
CC(C)C(O)P(=O)(OCc1ccccc1)c1ccc(N(C)C)cc1 (stereo not given)	5.0	0.9	0.5	53.6*
Cc1ccc(-c2nn(C)c(=O)c3ccccc23)cc1S(=O)(=O)NCCN1CCOCC1	30.1	0.7	0.8	20.1
COC(=O)C(NC(C)=O)(Nc1nc2ccc(S(C)(=O)=O)cc2s1)C(F)(F)F (stereo not given)	64.1*	0.4	1	2.0
O=C(CC1(O)C(=O)Nc2ccc(Br)cc21)c1ccc2c(c1)OCO2 (stereo not given)	74.6*	0.3	0.2	76.5*
Cc1c(Br)c([N+](=O)[O-])nn1C(C)C(=O)Nc1c(C)n(C)n(-c2ccccc2)c1=O (stereo not given)	16.1	0.8	0.9	10.8
C=CCOC(=O)C1CC=CCC1C(=O)Oc1ccc(F)cc1F (stereo not given)	69.3*	0.3	0.1	86.3*
CCc1cc2c(=O)nc3n(c2s1)Cc1ccccc1/C3=C(/O)c1cccc([N+](=O)[O-])c1	51.6*	0.5	1.1	-13.2
